Results as given in the supplement of paper PMC13380429.
A number with no mark means an inactive call.

System: Vero E6 infected with SARS-CoV-2
Assay: inhibition of SARS-CoV-2 cytopathic effect; higher = more antiviral protection, active = above 15
Settings: 48 h

Row | Structure (SMILES) | inhibition of SARS-CoV-2 cytopathic effect (1 nM) [%] | inhibition of SARS-CoV-2 cytopathic effect (8.33 nM) [%] | inhibition of SARS-CoV-2 cytopathic effect (100 nM) [%] | inhibition of SARS-CoV-2 cytopathic effect (833.33 nM) [%] | inhibition of SARS-CoV-2 cytopathic effect (10000 nM)
1 | CC1(C)Cc2c(-c3ccccc3)c(-c3ccc(Cl)cc3)c(CC(=O)O)n2C1 [licofelone] | -2.87 | 2.92 | 4.49 | 3.45 | 2.49%
2 | CCN(CC)CCNc1ccc(CO)c2sc3ccccc3c(=O)c12 [hycanthone] | -3.88 | -2.41 | -0.96 | -2.51 | 0.99%
3 | COC(=O)c1ccc(O)cc1 [methylparaben] | -0.45 | 0.03 | 2.76 | 1.99 | 2.64%
4 | Cc1c(C(=O)NCCCO)cnn1-c1nc(-c2cccc(C(F)(F)F)c2)cs1 | 2.55 | 3.83 | 3.4 | 5.36 | -0.86%
5 | CN1CC[C@@]2(C)c3cc(O)ccc3N(C)[C@@H]12 [eseroline-(-)] | 0.81 | 0.96 | 2.54 | 3.07 | 6.49%
6 | O=C(O)Cn1c(C(=O)Nc2nc(-c3ccccc3Cl)cs2)cc2ccccc21 | 0.3 | -0.21 | 0.61 | -0.36 | -0.66%
7 | C1N2CN3CN1CN(C2)C3 [methenamine] | -3.74 | 0.58 | -1.64 | -0.2 | -1.08%
8 | CN(C)[C@@H](CCOc1cccc2ccccc12)c1ccccc1 [dapoxetine] | 1.42 | 3.51 | 1.54 | 0.31 | 1.17%
9 | CC(=O)c1c(O)cc(C)oc1=O [dehydroacetic-acid] | 2.87 | 3.44 | 2.94 | 2.97 | 3.07%
10 | Oc1cc(O)c(Cl)cn1 [gimeracil] | -0.94 | 0.32 | -0.13 | -0.16 | 1.36%
11 | CCN1C(C)(C)CC(Oc2ccc(C(=O)Nc3ccc(NC(=O)Nc4cc(C(C)(C)C)on4)cc3)nc2)CC1(C)C | -2.79 | -0.55 | -1.48 | -1.05 | -4.86%
12 | COc1ccc(-n2nc(C(F)(F)F)cc2-c2ccc(Cl)cc2)cc1 | 2.57 | 3.29 | 1.98 | 1.58 | -5.13%
13 | CNC(=O)c1cc(Oc2ccc(NC(=O)Nc3ccc(Cl)c(C(F)(F)F)c3)cc2)ccn1 [sorafenib] | -0.83 | 1.38 | 2.59 | 2.85 | 16.4% (active)
14 | CC(=O)Nc1ccc(O)cc1 [paracetamol] | -0.44 | 1.77 | -0.22 | 0.33 | -2.2%
15 | CCC[C@H](NC(=O)[C@@H]1[C@H]2CCC[C@H]2CN1C(=O)[C@@H](NC(=O)[C@@H](NC(=O)c1cnccn1)C1CCCCC1)C(C)(C)C)C(=O)C(=O)NC1CC1 [telaprevir] | 0.02 | -0.75 | 0.71 | 5.12 | -2.66%
16 | CCN(CC)Cc1cc(Nc2ccnc3cc(Cl)ccc23)ccc1O [amodiaquine] | 3.02 | 3.97 | 0.97 | -1.05 | 44.7% (active)
17 | O=c1ncccn1[C@@H]1O[C@H](CO)[C@@H](O)[C@H]1O [zebularine] | -2.02 | -1.31 | 1.93 | 1.42 | -1.45%
18 | Cc1cc(O)cc2c1O[C@](C)(CCC[C@H](C)CCC[C@H](C)CCCC(C)C)CC2 [D-delta-tocopherol] | 1.56 | 0.99 | 2.25 | 0.84 | -0.19%
19 | O[C@H]1CC[C@H](Nc2nc(-c3ccccc3)nc3[nH]ccc23)CC1 | -1.91 | -3.12 | -4.27 | -1.49 | -0.8%
20 | NC[C@@H]1CC[C@@H](N)[C@@H](O[C@H]2[C@H](O)[C@@H](O[C@H]3O[C@H](CO)[C@@H](O)[C@H](N)[C@H]3O)[C@H](N)C[C@@H]2N)O1 [dibekacin] | 5.18 | -1.26 | 1.67 | 2 | 1.51%

Row | Structure (SMILES) | inhibition of SARS-CoV-2 cytopathic effect (1 nM) [%] | inhibition of SARS-CoV-2 cytopathic effect (8.33 nM) [%] | inhibition of SARS-CoV-2 cytopathic effect (100 nM) [%] | inhibition of SARS-CoV-2 cytopathic effect (833.33 nM) [%] | inhibition of SARS-CoV-2 cytopathic effect (10000 nM)
21 | Cc1ccc(O)c(N=Nc2ccccc2)n1 | -2.81 | -4.41 | -3.53 | 0.01 | 3.77%
22 | Cc1cc(-c2ccccc2)nnc1NCCN1CCOCC1 [minaprine] | 0.27 | 0.75 | -0.02 | 1.16 | 1.01%
23 | C=CCn1c(=O)c2cnc(Nc3ccc(N4CCN(C)CC4)cc3)nc2n1-c1cccc(C(C)(C)O)n1 | -1.29 | 2.7 | 0.63 | -3.99 | -6.53%
24 | CC(=O)N(CC(O)CO)c1c(I)c(C(=O)NCC(O)CO)c(I)c(C(=O)NCC(O)CO)c1I (stereo not given) [iohexol] | -1.99 | -0.81 | -1.68 | -0.74 | 2.67%
25 | CC[C@]1(O)C[C@H]2CN(CCc3c([nH]c4ccccc34)[C@@](C(=O)OC)(c3cc4c(cc3OC)N(C=O)[C@H]3[C@@](O)(C(=O)OC)[C@H](OC(C)=O)[C@]5(CC)C=CCN6CC[C@]43[C@@H]65)C2)C1 [Vincristine (sulfate)] | -1.47 | -1.12 | 0.94 | 0.14 | -0.29%
26 | COc1cc2ncnc(Nc3ccc(F)c(Cl)c3)c2cc1NC(=O)/C=C/CN1CCCCC1 [dacomitinib] | -4.89 | -7.71 | -13.6 | -15.7 | -20.6%
27 | COc1cc2c(=O)c(-c3ccc(O)cc3)coc2cc1O [glycitein] | 1.2 | -0.34 | -0.96 | -2.13 | -1.58%
28 | CN[C@@H]1[C@@H](O[C@H]2O[C@H](CO)[C@@H](N)[C@H](O)[C@H]2O)O[C@H]2C[C@@H](N)[C@@H](O[C@H]3[C@H](O)[C@@H](O)[C@H](N)C[C@@H]3N)O[C@@H]2[C@@H]1O [apramycin] | -4.27 | -2.53 | -2.38 | 0.37 | 0.71%
29 | CN1C2CCC1CC(OC(c1ccccc1)c1ccc(Cl)cc1)C2 (stereo not given) | 5.63 | 6.26 | -1.76 | -2.87 | 17.4% (active)
30 | CN(C)CCc1c[nH]c2ccc(CS(=O)(=O)N3CCCC3)cc12 [almotriptan] | -0.13 | 1.33 | -0.24 | 0.04 | -2.87%
31 | O=S1(=O)c2cccc3cccc(c23)N1CCCN1CCN(c2ccc(F)cc2)CC1 [fananserin] | -2.57 | -1.46 | -1.21 | -2.34 | -0.89%
32 | Oc1ccc([C@@H]2Oc3ccc(O)cc3[C@@H]3CCC[C@@H]32)cc1 [erteberel] | -2.79 | 0.52 | -1.51 | -4.66 | 2.31%
33 | CCCCCCCCNC(C)C(O)c1ccc(SC(C)C)cc1 (stereo not given) [suloctidil] | 0.05 | -0.56 | -0.38 | 0.21 | -0.41%
34 | NCc1ccccc1CC(=O)N[C@@H]1C(=O)N2C(C(=O)O)=C(CSc3nnnn3CC(=O)O)CS[C@H]12 [ceforanide] | 0.96 | 0.98 | -0.17 | 2.04 | 2.57%
35 | Nc1ccc([As](=O)(O)O)cc1 [arsanilic-acid] | 0.07 | 1.05 | -1.33 | -2.25 | -0.8%
36 | CC(C)Nc1nc2cc(Cl)c(Cl)cc2n1[C@H]1O[C@@H](CO)[C@H](O)[C@@H]1O [maribavir] | 2 | -0.5 | 0.22 | -0.76 | -2.15%
37 | N=C(N)c1cc2ccc(OC(=O)c3cccs3)cc2s1 | 1.66 | 1.86 | 2.63 | -1.57 | 4.87%
38 | CC(C)(C)CC(C)(C)c1ccc(OCCOCC[N+](C)(C)Cc2ccccc2)cc1 [benzethonium] | -8.35 | -10.6 | -12.9 | -9.21 | -15.1%
39 | CN(C)C(=N)NC(=N)N [metformin] | 0.25 | 1.14 | 2.76 | 1.97 | 5.07%
